Nrf2 block = Nrf2 qHTS screen for inhibitors. Potency, µM (titrated, usually from 46 µM), inactives show top-dose activity change, negative = inhibition, most hits filed as inhibitors. 2.1% of 360,000 active. A549 ARE-Fluc reporter, luciferase luminescence, 18-24 h; note: potency is the fitted concentration of half-maximal effect; % is set by controls: 0 for no effect and ±100 for the full control effect; nearly all actives have a fitted effect of over 60% in size
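A549 ARE_Fluc cells (5000/well, 5% FBS OPTI-MEM) pre-incubated 2 h, then treated with compounds 18-24 h at 37C/5% CO2 in concentration-response. CellTiter-Fluor viability read first; BugLite luciferase luminescence after 15 min at room temperature gives Nrf2 activity.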
ClpP mod = qHTS Assay for Activators of ClpP; ATP-dependent Clp protease proteolytic subunit (Bacillus subtilis (strain 168)), P80244; purified B. subtilis ClpP, FRET peptide cleavage, 20 min; Potency, µM (doses to about 57.5 µM), inactives show at the top dose activity change, negative = active; 1.9% of 340,000 active; active = well fitted falling curve with a large enough effect; inconclusive = small, poorly fitted or top-dose-only effect; inactive = no such curve, though single readings can be large or run the other way; note: potency is the fitted concentration of half-maximal effect; the source files actives as falling curves though it sought activators and does not explain the sign; nearly all actives have a fitted effect of over 65% in size
Target sequence (P80244 whole entry, looked up): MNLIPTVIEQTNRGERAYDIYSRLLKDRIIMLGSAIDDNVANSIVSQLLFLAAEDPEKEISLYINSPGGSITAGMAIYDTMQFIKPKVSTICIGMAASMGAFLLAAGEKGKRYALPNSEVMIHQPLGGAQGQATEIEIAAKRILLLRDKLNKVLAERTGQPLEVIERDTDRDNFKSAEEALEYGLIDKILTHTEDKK
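ClpP 10 microg/mL final, pH 8 Tris/KCl buffer with BSA, glycerol, Tween-20; compound pinned in; FRET-FV substrate; RT 20 min; Ex320/Em430; ΔFRET vs ADEP 5.8 microM, DMSO, no enzyme.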
A549 tox = Nrf2 qHTS screen for inhibitors: counterscreen for cytotoxicity. A549 ARE-Fluc cells, CellTiter-Fluor viability, 18-24 h. Potency, µM (series often up to 46 µM), inactives show top-dose activity change, negative = cytotoxicity, most hits filed as inhibitors. 0.16% of 390,000 active. AID 504648, 2011; note: potency is the fitted concentration of half-maximal effect; % is set by controls: 0 for no effect and ±100 for the full control effect
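A549 ARE_Fluc cells in 5% FBS OPTI-MEM were exposed to compounds in concentration-response for 18-24 h at 37 deg C. Viability was read by CellTiter-Fluor fluorescence (Ex 405/Em 525) after 30 min, before the luciferase read.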
miR-21 reporter = qHTS Assay for Modulators of miRNAs and/orActivators of miR-21 | AID 2288, 2010 | 340,000 tested, under 10 active | Potency, µM (series often up to 38.3 µM), for inactives: top-dose activity change, positive = activation, actives largely listed as activators | HeLa miR-21 FLuc reporter, luciferase, 48 h;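 note: % of control where 0% means no effect; miR-21 action dims this reporter so a rising signal means less miR-21 action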
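HeLa cells stably expressing CMV-driven firefly luciferase with a downstream miR-21 binding sequence, endogenously expressing miR-21, were treated with titrations (up to about 40uM final) for 48 hours at 37 degree Celsius. Luciferase luminescence was read after lysis.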
Nrf2 ARE act = qHTS of Nrf2 Activators | AREc32 ARE-luciferase reporter (MCF7-derived line), luminescence, 24 h | Potency, µM (series often up to 46.1 µM), without a hit: at the top dose activation, actives largely listed as activators | 0.31% of 410,000 active | AID 624171, 2012; note: potency is the fitted concentration of half-maximal effect; % of control where 0% means no effect; nearly all actives have a fitted effect of over 65% in size
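AREc32_Fluc, 1000 cells/well, OPTI-MEM + 5% FBS, o/n 37 deg C 5% CO2; 23 nL cpd by pin tool, 24 hr; Steady-Glo 30 min RT, luminescence.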
TCR act = Activators of T cell receptors: qHTS campaign. Potency, µM (highest dose often 9.22 µM), for inactives: at the highest dose activation of IL-2 secretion, most hits filed as activators. 330,000 tested, under 10 active. AID 504894, 2011. primary human leukocytes, anti-CD3, IL-2 HTRF, 48 h; note: % of control where 0% means no effect
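48 hr co-incubation of compounds, a-CD3 beads and primary human leukocytes; IL-2 quantified homogeneously by HTRF with anti-IL-2 K and d2 conjugates.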
* hit, by the source's call; ? = inconclusive; / = not tested or not shown; [ ] = another dose, or the depositor's remark. Rows were chosen to be rich in hits. Some 3.7% of all compounds tested hit in one or more screens of this group. Unless noted, calls come from the whole dose curve; as a rule, active = well fitted curve in the direction sought with a large enough effect; inconclusive = small, poorly fitted or top-dose-only effect, or another doubt; inactive = no such curve, though single readings can be large; an effect the other way counts as inactive or inconclusive.

SMILES	Nrf2 block	ClpP mod	A549 tox	miR-21 reporter	Nrf2 ARE act	TCR act
O=C(C[n+]1cccc2cc(Cl)ccc21)c1ccc2c(c1)CCCC2	/	-2%	/	/	/	/
Cc1cc(C(=O)CSc2nnc(-c3ccc(Cl)cc3)n2C)c(C)n1CC1CCCO1 (configuration not stated)	7%	1%	-9%[1.84 µM]	-6%	-1%	/
c1ccc(Cc2c(-c3ccccc3)nc3c4ccccc4ccn23)cc1	/	32µM*	/	/	26%	/
Cc1[nH]c(=O)c(C#N)c2c1COC(C)(C)C2	1%	/	3%	-15%	2%	-2%
CCOC(=O)c1cc(C#N)c(SC)nc1C	3%	2%	0%	2%	5%	-33%
CCCCn1c(SCC(=O)Nc2nnc(CC)s2)nc2c1c(=O)n(C)c(=O)n2C	8.2µM*	-1%	-3%	-1%	0%	/
C[C@H](CO)N1C[C@H](C)[C@@H](CN(C)C(=O)c2ccccc2)OCc2cnnn2CCCC1=O	/	1%	/	/	0%	/
Fc1ccc(COc2cccc(CNCc3ccncc3)c2)cc1	15µM*	1%	-1%	8%	3%	/
N#Cc1c(-c2cccs2)cc(C2CC2)nc1SCC(N)=O	/	16µM*	-3%	-13%	2%	4%
O=C(/C=C/Nc1ccc(F)cc1F)c1cccs1	?	-2%	-4%	1%	?	-1%[46.1 µM]
O=C(N/N=C/c1ccc([N+](=O)[O-])s1)c1ccncc1	?	/	-10%	27%	?	-1%[46.1 µM]
Cc1cccc(-c2cc3nc(C)cc(NCCCN(C)C)n3n2)c1	3%	32µM*	6%	-3%	5%	0%
COc1cccc(NC(=O)N(C)C[C@@H]2OCc3cn(nn3)CCCC(=O)N([C@H](C)CO)C[C@H]2C)c1	/	0%	/	/	0%	/
Cc1oc(-c2cccc(Cl)c2)nc1CN1CCC(C(=O)NCc2ccc(F)cc2)CC1	14%	0%	-5%	1%	7%	/
CCc1nc2ccc(C(=O)NC3CCN(Cc4ccccc4)CC3)cn2c1N(C)Cc1ccc(N(C)C)cc1	/	-4%	/	/	2%	/
Cc1cc(C)c2cc(C#N)c(NCCOC(=O)c3ccccc3C)nc2c1	?	28µM*	-1%	-1%	0%	3%
COc1ccc2nc(N3C(=O)CC(C(C)c4ccccc4)C3=O)sc2c1 (configuration not stated)	7%	28µM*	-1%	-6%	0%	0%[46.1 µM]
O=C(NCC1CC1)c1ccc2sc([C@@H]3O[C@H](CO)[C@H](O)[C@H](O)[C@H]3O)nc2c1	/	-1%	/	/	0%	/
COc1cccc2c1cc1c(=O)n(CC(=O)N3CCN(c4ccc(F)cc4)CC3)nc(C)n12	10%	20µM*	3%	1%	0%	/
CCOC(=O)c1ccc(NS(=O)(=O)c2ccc3c(c2)n(C)c(=O)n3C)cc1	21µM*	-4%	11%	1%	5%	13%
CC(=O)c1ccc(OCCCC(=O)NNC(=O)c2ccccn2)cc1	?	2%	-6%	/	0%	0%
COC(=O)c1ccccc1NC(=O)Oc1ccc(F)cc1	/	25µM*	2%	0%	-1%	3%
O=c1oc(-c2cccs2)nc2ccc(Br)cc12	-1%	28µM*	11%[1.84 µM]	-3%	2%	/
O=C1NC[C@@H](Cc2cccc3ccccc23)N(CC2(c3ccccc3)CC2)C1=O	21µM*	-1%	?	-1%	4%	0%
N=C1/C(=C\c2coc3ccccc3c2=O)C(=O)N=C2SC=CN12	0%	3%	-2%	0%	18µM*	-6%
SMILES	Nrf2 block	ClpP mod	A549 tox	miR-21 reporter	Nrf2 ARE act	TCR act
CCN(c1ccccc1)S(=O)(=O)c1ccc2[nH]cc(C(=O)N3CCOCC3)c(=O)c2c1	4%	32µM*	0%	0%	-1%	1%
Cc1ccccc1NC(=O)NCC1CCCO1 (configuration not stated)	-1%	28µM*	-12%	-4%	0%	-2%
CCOc1ccc2c(c1)c(=O)c(S(=O)(=O)c1ccc(CC)cc1)cn2Cc1cccc(Cl)c1	-6%	-22%	-7%	0%	0%	/
Cc1oc(-c2ccccc2Cl)nc1CSCC(=O)N1CCCC1	?	-2%	-2%	16%	0%	3%
CCOCCCNC(=O)CN1C(=O)c2c(c3ccccc3n2C)C1c1ccc(OC)cc1 (configuration not stated)	5%	32µM*	3%	6%	4%	/
O=C(Sc1ccc(Cl)cc1)c1ccccn1	29%	/	1%	/	13%	-8%
Cc1nc(NC(=O)CCl)sc1C(=O)N(C)C	-21%	0%	-4%	12%	13µM*	13%
CC(NC(=O)COc1cccc(Br)c1)C(=O)O (configuration not stated)	-12%	28µM*	1%	-5%	0%	3%
O=C(O)c1ccc(NC2=C/C(=N/S(=O)(=O)c3ccccc3)c3ccccc3C2=O)cc1	12%	/	-14%	?	-3%	/
CSc1nnc(-c2ccco2)c(-c2ccco2)n1	-2%	0%	-10%	1%	7.9µM*	4%
Cc1ccc2[nH]c3c(c2c1)CCCC3=O	9%	?	3%	-30%	7%	-6%
O=C1C(Cl)=C(N2CCCC2)C(=O)N1c1ccc(F)cc1	4%	25µM*	2%	9%	2%	1%
COc1ccc(N2CCN(C(=O)c3cc4c(=O)n(Cc5cccs5)ccc4nc3C)CC2)cc1	?	-13%	5%	-4%	0%	/
COC(=O)C1=NN[C@H](C(=O)OC(C)(C)C)[C@H]1c1ccccc1	-4%	16µM*	4%	0%	0%	-9%
